Structures can show the parent of a compound that is named as a salt.
tested on: Danio rerio larvae (5 dpf); assay: 1-h baseline activity (% time moving, periods 1-6) minus DMSO control (percentage points); higher = more locomotor activity than DMSO larvae; conditions: 10 µM; exposure time: 3 h pre-incubation + 3 h imaging
Experimental: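 Wild-type 5 dpf zebrafish larvae (n=48 per drug, 96-well plates, 28.5 °C) were exposed to Tocris FDA-approved library compounds at 10 µM (0.1% DMSO) for 3 h before and 3 h during imaging. Images were taken every 6 s during visual and acoustic stimuli, and larvae were tracked with Z-LaP Tracker. Each measure is the treated-group mean minus the DMSO control mean (n=844), in percentage points. This mapping covers compounds with 5-character plate codes.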

| Structure (SMILES) | 1-h baseline activity |
| --- | --- |
| COc1ccc(C(CN(C)C)C2(O)CCCCC2)cc1 (stereo unspecified) [Venlafaxine hydrochloride] | -22.8 |
